According to PubChem BioAssay AID590 (National Center for Advancing Translational Sciences (NCATS), 2007):
The campaign covered roughly 59,000 compounds. About 6,500 (11%) were called active. About 15% were inconclusive and are not listed. No stated cut-off is given here; in the data, active means max dye-equivalent concentration above about 10 nM; inconclusive means mostly about 1.1 nM to 9.6 nM; inactive means weaker than that. The full list was thinned out, with actives kept by preference.

assay: qHTS Assay for Spectroscopic Profiling in A350 Spectral Region; details: Compound autofluorescence, 340/450 nm, Alexa 350 dye-equivalents; hits give high values

Max dye-equivalent concentration, inactive:
N#Cc1ccccc1-c1ccc2ncnc(NCc3cccnc3)c2c1
COc1ccccc1CNCc1cccs1
CCOC(=O)c1csc(NC(=O)c2ccc(S(=O)(=O)N3CCCC3)cc2)n1
CCCCSc1nnc(-c2ccc(NC(=O)CC)cc2)n1C
CCOC(=O)N1CCN(Cc2oc(CO)cc(=O)c2O)CC1
COc1ccc(Br)c2c1C[C@H](C(=O)O)CC2
COc1ccc(CC(=O)Nc2ccc(-c3nnc(-c4ccc(C)cc4)o3)cc2)cc1
CCOC(=O)COc1ccc(Cl)cc1C1NC(=O)NC(C)=C1C(C)=O (stereo not drawn)
O=C(Nc1ccncc1)c1c(F)cccc1F
O=C(Cn1nc(C(F)(F)F)c2c1CCC2)NCc1ccc(F)cc1
O=C(Cn1c(-c2ccccn2)nc2ccccc21)NCCN1CCOCC1
Cc1ccc(O)c(NC(=O)COc2cc(C)ccc2C)c1
O=C(Nc1c[nH]c(=O)[nH]c1=O)Oc1ccccc1
Cn1c(CNc2nc(-c3ccccc3)cs2)nnc1SCC(=O)c1ccccc1
CN(C)C(=O)c1ccc(-c2cncnc2NC2CCNCC2)cc1
CCOC(=O)c1ccc(CS(=O)c2ccc(Cl)cc2)o1 (stereo not drawn)
COc1cccc(NC(=O)C2CCCN2C(=O)OCc2ccccc2)c1 (stereo not drawn)
N=c1c2c3c(sc2ncn1N)CCCCC3
CC(c1ccccc1)n1c(NCCCn2ccnc2)nc2c1c(=O)[nH]c(=O)n2C (stereo not drawn)
C[C@@H]1CC[C@H]2[C@H](C)[C@H]3[C@H](C[C@H]4[C@@H]5CC=C6C[C@@H](O)CC[C@@]6(C)[C@@H]5C[C@@H](O)[C@]34C)N2C1
Cc1c(-c2nn(C)c(=O)c3ccccc23)oc2ccc(F)cc2c1=O
CC1(C)SC2c3ccccc3C(=O)N2[C@@H]1C(=O)NCc1ccco1 (stereo partly drawn)
Cn1c(=O)c2c(nc(SCC(=O)Nc3ccccc3N3CCCCC3)n2C)n(C)c1=O
CSc1cccc(NC(=O)C2CCCN2S(=O)(=O)c2ccc3c(c2)CCC(=O)N3)c1 (stereo not drawn)
O=C(Cn1nnc(-c2ccccc2)n1)NCc1ccc2c(c1)OCO2
CCCC(=O)Nc1ccc(Cl)c(NC(=O)c2ccc(Br)o2)c1
Cc1ccc(-c2noc(-c3ccccc3C(=O)NCC3CCCO3)n2)cc1 (stereo not drawn)
O=C1C2(c3ccccc3)CN(CCCO)CC1(c1ccccc1)CN(CCCO)C2
COC(=O)c1nc(NC(=O)c2ccc(Cl)cc2)n[nH]1
COCCOC(=O)C1=C(C)NC(=O)CC1c1cc2c(cc1Br)OCO2 (stereo not drawn)
CSCCC(NC(=O)C1CCC(C)CC1)C(=O)NCc1ccco1 (stereo not drawn)
Cc1cc(C(=O)NCCCc2ccccc2)no1
CC(=O)c1c(N)n(C)c(=O)n(C)c1=O
Cc1ccc(-c2ccc(=O)n(CC(=O)NCCCN3CCCCC3)n2)cc1
O=C1CCC(=O)N1CCOP1(=O)COc2ccccc2OC1
CNC(=O)CSc1nnnn1-c1ccc(C)cc1C
Cc1cc(C)cc(NC(=O)N2CCC(NC(=O)c3ccc(F)cc3)CC2)c1
O=C(O)c1ccc(NC(=O)C2CCCCC2)cc1
COc1ccc(CCN(C)CCN2C(=O)c3ccccc3C2=O)cc1OC
CC(C)N(C(=O)COC(=O)c1ccccc1C(=O)N1CCN(c2ccc(F)cc2)CC1)C(C)C
CCOc1ccc2nc(NC(=O)CSc3nc4c(c(=O)n(C)c(=O)n4C)n3CC)sc2c1
ClC(Cl)(Cl)C(N1CCN(c2ccccc2)CC1)N1CCN(c2ccccc2)CC1
O=S(=O)(c1cccs1)N1CCc2ccccc2C1
Cn1nc(-c2ccc(N3CCOCC3)c(NC(=O)c3ccccc3)c2)c2ccccc2c1=O
O=C(CN(Cc1ccccc1)C(=O)c1ccc2c(c1)OCCO2)NCc1ccc2c(c1)OCO2
COCCn1nnnc1CN1CCC(NC(=O)Nc2cccc(OC)c2)CC1
CC(C)CCNC(=O)C1CCCN(S(=O)(=O)c2ccc(F)cc2)C1 (stereo not drawn)
CN(C)c1nc2n(c(=O)n1)CCO2
CCn1c(=O)cc(SCC(=O)NCc2ccc3c(c2)OCO3)c2ccccc21
Nc1cc(=O)nc(SCc2ccccc2)n1Cc1ccco1
Cc1nnc(SCC(=O)NCc2cccs2)[nH]c1=O
O=C(Cc1cccs1)N1CCCC(c2nc(-c3ccc(S(=O)(=O)N4CCCC4)cc3)no2)C1 (stereo not drawn)
COC(=O)c1cc(S(=O)(=O)NC2CCN(Cc3ccccc3)CC2)cn1C
Cc1cc(C)nc(NC(=O)C(C)N2C(=O)c3ccccc3C2=O)n1 (stereo not drawn)
O=C(Nc1ccc2c(c1)OCCO2)c1ccncc1
Cc1cccc(N=C2NC(=O)CS2)c1C
CC1(c2ccccc2Cl)NC(=O)N(CC(=O)NC(=O)NCc2ccco2)C1=O (stereo not drawn)
CCN(CC)C(=O)CSc1nnc(-c2cnccn2)n1-c1ccc(C)cc1
CCCn1c(SCC(=O)Nc2cccc(C(=O)OCC)c2)nnc1-c1ccoc1C
COc1ccc(OC)c(S(=O)(=O)N(C)CC(=O)N2CCN(c3ccccc3)CC2)c1
CCc1ccc(NC(=O)CSc2nc3ccccc3c(=O)n2CCN2CCOCC2)cc1
O=C(Nc1nsc(-c2ccccc2)n1)c1ccncc1
CCN(Cc1ccncc1)C(=O)c1cccc(S(=O)(=O)N2CCOCC2)c1
O=C1c2cccnc2C(Nc2ccc(S(=O)(=O)N3CCCCCC3)cc2)N1Cc1ccccc1 (stereo not drawn)
CCN(CC)C(=O)c1sc(NC(=O)c2ccco2)c(C#N)c1C
CC(C)(C)n1nnnc1C(c1cccs1)N(Cc1cccnc1)CC1CCCO1 (stereo not drawn)
COc1ccccc1CNc1ncncc1-c1cccc(NS(C)(=O)=O)c1
O=C(/C=N/O)Nc1ccccc1
CCOC(=O)Nc1ccc2c(c1)N(C(=O)CN1CCN3CCCC3C1)c1ccccc1CC2 (stereo not drawn)
CC(C)c1nc2oc3c(N4CCN(C)CC4)ncnc3c2c2c1CCC2
Cn1cccc1C(=O)N1CCC2(CC1)CN(c1cccc(-c3ccccc3)c1)C2
CCCc1nc(-c2ccccc2O)n(-c2ccccc2)n1
CC(=O)O[C@]1(C(C)=O)CC[C@@H]2[C@@H]3C=C(C)C4=CC(=O)CC[C@@]4(C)[C@H]3CC[C@]21C
COCCNC(=O)c1ccccc1-c1nc(-c2ccccc2Cl)no1
Cc1ccc(NC(=O)C2CC(c3ccc(F)cc3)=NO2)cc1 (stereo not drawn)
O=C(c1cc(C(F)(F)F)cc(C(F)(F)F)c1)N1CCC[C@@]2(CCN(c3ccccn3)C2)C1
O=C(Nc1ccc(S(=O)(=O)N2CCCCC2)cc1)c1cnccn1
CCOC(=O)CNC(=O)CSc1nnc(COc2ccc(Cl)cc2)n1CC
OCCCNC(c1ccccc1)c1ccc(O)cc1 (stereo not drawn)
CC(=O)Nc1ccc(S(=O)(=O)Nc2cccc(NC(=O)C(C)(C)C)c2)cc1
COc1ccccc1Cn1c(=S)[nH]c2cc(C(=O)N3CCN(C)CC3)ccc2c1=O
COc1cccc(N(C(=O)c2ccn[nH]2)C2(C(=O)Nc3c(C)cccc3C)CCCCC2)c1
CCOc1ccccc1C(=O)NCCCn1ccnc1
COc1ccc(OCCCON2C(=O)c3ccccc3C2=O)cc1
C=CCn1c(COc2cccc3cccnc23)nnc1SCC(=O)OC
Cc1cc(C)nc(N(C#N)CC(=O)Nc2ccccc2)n1
COc1ccc(C(=O)N2CCC3(CC2)CCN(c2ccccn2)CC3)cc1

Max dye-equivalent concentration, active:
NC(=O)COc1ccc2c3c(c(=O)oc2c1)CCCCC3 29 nM
O=C1NC(c2ccncc2)Nc2sc3c(c21)CCCC3 (stereo not drawn) 58 nM
CCCCCC(=O)Nc1ccc2oc(-c3ccncc3)nc2c1 29 nM
COc1ccc(S(=O)(=O)N2CCN(c3ncnc4c(-c5ccccc5)nsc34)CC2)cc1 120 nM
Cc1c(C(=O)OCC(=O)N(CCC#N)c2ccccc2)oc2c1ccc1ccccc12 14 nM
CC1(C)Cc2c(C#N)c(SCc3nc4ccccc4[nH]3)nc(N3CCOCC3)c2CO1 23 nM
Cc1nc(NCc2ccccc2)c(C(N)=O)c2c1COC(C)(C)C2 150 nM
CCOC(=O)N1CCN(CC(=O)c2ccc3c(c2)CCN3)CC1 17 nM
N#Cc1cccc(-c2nc3cnc(N4CCNCC4)nc3n(C3CC3)c2=O)c1 350 nM
CCCN1CC=C2C(C#N)=C(N)C(C#N)(C#N)C(c3cc(OC)ccc3OC)C2C1 (stereo not drawn) 110 nM
C#CCN1C(=O)C(O)(CC(=O)c2cc(OC)ccc2OC)c2ccccc21 (stereo not drawn) 14 nM
O=C(Cn1cc(C(=O)c2cccs2)c2ccccc21)NCc1cccs1 25 nM
CCOc1ccc2nc(NCCNS(=O)(=O)c3ccccc3)c(C#N)cc2c1 86 nM
N=c1n(Cc2ccc(Cl)cc2)c2ccccc2n1CC(O)c1ccco1 (stereo not drawn) 11 nM
C[N+](C)(CCCCCC[N+](C)(C)CCCN1C(=O)c2cccc3cccc(c23)C1=O)CCCN1C(=O)c2cccc3cccc(c23)C1=O 260 nM
CC(NCCO)C(=O)C12CC3CC(CC(C3)C1)C2 (stereo not drawn) 43 nM
CC(C)C(=O)N1CCN(c2nc(-c3ccccc3)c3c(c2C#N)CC(C)(C)OC3)CC1 200 nM
O=C(CN1CCOCC1)N1CCCc2c1c(=O)oc1ccc(OCc3ccccc3)cc21 41 nM
CCCn1c(=NC(C)=O)c(C(=O)OCC)cc2c(=O)n3ccccc3nc21 4900 nM
Cn1cccc1C(=O)NC(=O)COC(=O)Cc1coc2ccc3ccccc3c12 38 nM
CCOC(=O)c1oc2ccccc2c1NC(=O)c1cccs1 21 nM
